# Most compounds without a hit are left out; they make up all but 3.1% or so of the library.
# TSHR antagonist – blocks TSH signaling through the human TSH receptor. AID 504810. 0.2% of 330,000 active. activity change, negative = inhibition, % at 11.5 µM. TSHR-expressing cells, TSH-stimulated cAMP HTRF, 2 h; hits give low values. P16473;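 active = activity change below a set negative limit, meaning inhibition stronger than a set level, cut at about -70% in these data; inconclusive = activity change between two set negative limits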
#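 TSHR-expressing cells, 200/well, pre-treated with compound, then stimulated with EC80 TSH (4nM final) for 2 hours at 37 deg C. cAMP measured by competitive HTRF: anti-cAMP cryptate antibody in lysis buffer plus cAMP-d2, read after 30 minutes at room temperature.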
# Vif-APOBEC3G blk – Vif-A3G binding inhibition; 0.076% of 410,000 active; Potency, µM (highest dose often 46.1 µM), hits mostly inhibitors; Q9HC16; HeLa A3G-eYFP + Vif (tagged APOBEC3G with the HIV-1 protein that degrades it), YFP fluorescence, overnight; AID 602310; note: nearly all actives have a fitted effect of over 60% in size
#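 HeLa cells stably expressing Vif and C-terminally eYFP-tagged A3G, seeded overnight at 37 deg C, then exposed to compound by pintool overnight at 37 deg C. Rise in yellow fluorescence (Ex 488/Em 500-530, Acumen) marks blocked Vif-driven A3G degradation.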
# PLK1 PBD inh – blocks phosphopeptide binding to human PLK1 polo-box domain; P53350; Plk1 PBD binding of FITC phosphopeptide, fluorescence polarization; Potency, µM, hits mostly inhibitors; 2.8% of 360,000 active; AID 720504; note: series mostly up to about 57 µM; nearly all actives have a fitted effect of over 65% in size
# Vif-A3F inh – Vif-A3F binding inhibition; HeLa A3F-eYFP + Vif (tagged APOBEC3F with the HIV-1 protein that degrades it), YFP fluorescence increase; Potency, µM (titrated, usually from 46.1 µM); 0.2% of 390,000 active; AID 602313; note: nearly all actives have a fitted effect of over 65% in size
#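 Fluorescence increase (Ex 488/Em 500-530) after overnight compound treatment at 37 deg C flags inhibition of Vif-driven A3F-eYFP loss in stable HeLa A3F-eYFP/Vif cells seeded overnight beforehand.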
# VDR inhibitor – inhibitors of human vitamin D receptor; P11473; VDR-SRC2-3 peptide fluorescence polarization, 2 h; Potency, µM, hits mostly inhibitors; 0.93% of 400,000 active
#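 Inhibition of the VDR/SRC2-3 peptide interaction is quantified by fluorescence polarization. Compounds (23 nl, pintool) incubate with the reagents for 2 hours at ambient room temperature.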
# USP1 UbRho – USP1-UAF1 deubiquitinase inhibition validated. shares compounds with VDR inhibitor. Ub-Rhodamine cleavage, fluorescence kinetic read. AID 540327. 50% of 50 active. Potency, µM (doses to about 56.8 µM), most hits filed as inhibitors
# VDR confirm – confirmation of human vitamin D receptor inhibitors; Potency, µM, hits mostly inhibitors; AID 602199; 89% of 840 active; VDR-coactivator inhibition assay, qHTS confirmation; shares compounds with VDR inhibitor
# VDR FP – blocks human VDR-coactivator binding in fluorescein assay | shares compounds with VDR inhibitor | VDR-coactivator binding, fluorescein fluorescence polarization | Potency, µM (top dose mostly 57.1 µM), hits mostly inhibitors | 48% of 840 active
# VDR bla – inhibits human VDR in beta-lactamase reporter cells. shares compounds with VDR inhibitor. VDR beta-lactamase reporter cells, FRET ratio; cells co-treated with VDR agonist LG190178. Potency, µM (highest dose often 46.1 µM), actives largely listed as inhibitors. 23% of 840 active
# VDR viability – counter-screen for vitamin D receptor inhibitors: cytotoxicity. shares compounds with VDR inhibitor. cytotoxicity counter-screen, cell viability, qHTS. Potency, µM (top dose mostly 48.3 µM), actives largely listed as cytotoxic. 18% of 840 active. AID 602204; note: nearly all actives have a fitted effect of over 75% in size
# A number is an active result; . = inactive; ? = inconclusive; / = no result shown. Unless noted, calls come from the whole dose curve; as a rule, active = well fitted curve in the direction sought with a large enough effect; inconclusive = small, poorly fitted or top-dose-only effect, or another doubt; inactive = no such curve, though single readings can be large; an effect the other way counts as inactive or inconclusive.
SMILES,TSHR antagonist,Vif-APOBEC3G blk,PLK1 PBD inh,Vif-A3F inh,VDR inhibitor,VDR confirm,VDR FP,VDR bla,VDR viability,others
COc1ccc2c(c1OC)C(Cc1ccccc1)N1CCc3cc4c(cc3C1=C2)OCO4 (stereo not given),/,/,/,/,32µM,/,/,/,/,USP1 UbRho=42µM
CCOC(=O)c1c(-c2ccc(C)s2)csc1N,.,.,5.3µM,.,79µM,19,11µM,.,.,
Cc1ccc(S(=O)(=O)Oc2ccc(/C=C3\C(=N)N4N=C(S(C)(=O)=O)SC4=NC3=O)cc2)cc1,.,.,15µM,.,50µM,?,3.2µM,.,?,
CN(C(=O)c1sc2nc(N3CCOCC3)c3c(c2c1N)CCCC3)c1ccccc1,.,.,.,.,.,/,/,/,/,
O=C(O)C1CCCN(S(=O)(=O)c2cccs2)C1 (stereo not given),.,.,.,.,.,/,/,/,/,
COc1ccc(CN2[C@@H](CC(C)=O)c3ccc(/C=C/C(C)=O)cc3S2(=O)=O)cc1,/,?,.,.,79µM,5,?,?,?,
NC(=O)c1ccc2c(c1)S(=O)(=O)c1ccccc1C2=O,.,.,.,.,.,/,/,/,/,
COc1ccc(C(=O)c2coc3c2C(=O)C(=O)c2ccccc2-3)cc1,.,.,?,.,?,6.3,3.2µM,?,.,
Cc1[nH]n(-c2ncc(-c3ccc(Cl)cc3)s2)c(=O)c1C(c1ccc(Cl)cc1)C(C#N)C#N (stereo not given),.,.,9.5µM,.,50µM,8.4,7.9µM,.,.,
CCOC(=O)/C(=C\c1ccc(Cl)cc1)c1nc2sc(C)c(C)c2c(=O)[nH]1,.,.,7.5µM,.,25µM,5.3,?,?,15µM,
CSc1nnc(NC(=O)c2nc(S(=O)(=O)Cc3cccc(C)c3)ncc2Cl)s1,?,.,?,.,14µM,4.2,?,5.8µM,16µM,
Cc1ccc(S(=O)(=O)Oc2ccc(/C=C3\N=C(c4cccc(C)c4)OC3=O)cc2)cc1,.,.,.,.,.,/,/,/,/,
FC(F)(F)c1ccc(-c2noc(-c3ccccc3)c2I)cc1,/,/,/,/,.,/,/,/,/,
Cc1nn(-c2ccccc2)c(Cl)c1C1C(C#N)=C(N)Oc2c1c(C)nn2-c1ccccc1 (stereo not given),.,.,.,.,.,/,/,/,/,
CCS(=O)(=O)c1ccc2oc(Nc3ccc(C(C)C)cc3)nc2c1,.,.,2.7µM,.,40µM,8.4,4µM,.,.,
CCCCCC1(C)NC(=S)N(c2ccccc2)N1 (stereo not given),.,.,.,.,?,/,/,/,/,
Cc1ccc(-c2ccc(/C=C3\C(=O)ON=C3c3ccccc3)o2)c([N+](=O)[O-])c1,.,.,1.7µM,.,28µM,3.8,?,18µM,13µM,
CC(C)c1nnc(NC(=O)c2nc(S(=O)(=O)Cc3ccc(F)cc3)ncc2Cl)s1,-75,.,.,.,10µM,7.5,3.5µM,16µM,10µM,
COC(=O)CSc1cc(C(=O)c2nccn2C)c2ccccc2n1,.,.,.,.,.,/,/,/,/,
Cc1ccc2oc(-c3cccc(NC(=O)COc4ccc(Cl)cc4)c3C)nc2c1,/,.,/,/,/,/,/,/,/,
COc1ccccc1Nc1nc(-c2ccccc2)c(CC(=O)O)s1,/,.,/,.,.,/,/,/,/,
CCOc1cc(/C=C2\N=C(C)OC2=O)cc(Br)c1OCC(=O)OC,.,.,?,.,20µM,11,?,.,.,
COc1ccc(C(=O)n2nnc3ccccc32)cc1OC,.,.,9.5µM,.,50µM,?,?,.,.,

# Screening data: PubChem, National Center for Advancing Translational Sciences (NCATS)
